# In the library only some 17% were active in any assay of this set; here they are far more common.
# DT40 TDP1 CPT: qHTS for Inhibitors of human tyrosyl-DNA phosphodiesterase 1 (TDP1): qHTS in cells in presence of CPT; Potency, µM (highest dose often 46.2 µM), usual class: inhibitors; 12% of 420,000 active; chicken DT40 Tdp1-/-;hTDP1 cells + 20 nM CPT, ATP luminescence, 48 h; further: nearly all actives have a fitted effect of over 55% in size
#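 Chicken DT40 Tdp1-/- cells complemented with human TDP1, 400 cells/well, exposed to compounds plus 20 nM camptothecin for at least 48 h at 37 C; viability read as ATP content by CellTiter-Glo luminescence.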
# TGFb SMAD3 inh: qHTS for Inhibitors of TGF-b. HepG2 CAGA-GFP TGF-b/SMAD3 reporter, GFP fluorescence, 18 h; TGF-beta stimulated, 500 pg/mL final. Potency, µM (titrated, usually from 46.1 µM), usual class: inhibitors. 1.2% of 410,000 active; further: nearly all actives have a fitted effect of over 65% in size
#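 GFP signal (ex488/em500-530) from TGF-beta-stimulated HEPG2 CAGA-GFP cells, 500 pg/mL final, 18 h at 37 degrees C in DMEM plus 1% FBS, normalized to unstimulated and DMSO-stimulated controls.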
# HepG2 viability: qHTS for Inhibitors of TGF-b: Cytotox Counterscreen; HepG2 CAGA-GFP viability, ATP luminescence, 18 h; Potency, µM (titrated, usually from 46.1 µM), hits mostly cytotoxic; 0.76% of 410,000 active; AID 588856, 2011
#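 HepG2 CAGA-GFP cells (1000/well, DMEM with 1% FBS) received compound, then TGF-beta at 500 pg/mL final, and were incubated 18 hours at 37 degrees C. Viability was read by CellTiter-Glo luminescence. Media-only wells were set as complete cell-killing and DMSO as no toxicity.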
# HT1080-NT tox: qHTS for induction of synthetic lethality in tumor cells producing 2HG: qHTS for the HT-1080-NT fibrosarcoma cell line; AID 686970, 2013; 1.6% of 360,000 active; HT-1080-NT fibrosarcoma viability, CellTiter-Glo ATP luminescence, 48 h; Potency, µM (series often up to 46.1 µM), hits mostly cytotoxic;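 further: NT is the 2HG producing partner of a matched IDH1 knockdown line; nearly all actives have a fitted effect of over 55% in size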
#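 Luminescent CellTiter-Glo readout after 48 hours of compound exposure at 37 degrees C defined viability of HT-1080-NT cells. Activity was normalized to DMSO wells and cell-free media wells; concentration-response curves were fitted and assigned curve classes.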
# TDP1 cell noCPT: qHTS for Inhibitors of human tyrosyl-DNA phosphodiesterase 1 (TDP1): qHTS in cells in absence of CPT; DT40 Tdp1-/- hTDP1 cells, no CPT, ATP luminescence, 48 h; Potency, µM (series often up to 46.2 µM), actives largely listed as inhibitors; 15% of 420,000 active; AID 686978, 2013; further: nearly all actives have a fitted effect of over 55% in size
#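 Cells were dispensed at 400 per well, compounds added by pin tool, plates incubated ≥48 hr at 37 °C, then CellTiter-Glo added for 30 min at room temperature before luminescence reading. Line: DT40 Tdp1-/- complemented with hTDP1; camptothecin omitted.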
# HT1080 IDH1KD tx: qHTS for induction of synthetic lethality in tumor cells producing 2HG: qHTS for the HT-1080-IDH1KD cell line; HT-1080 IDH1 knockdown viability, ATP luminescence, 48 h; Potency, µM (doses to about 46.1 µM), actives largely listed as cytotoxic; 2% of 360,000 active
#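 Knockdown cells (IDH1KD HT-1080) received compounds 2 h after plating at 750 cells/well and were kept 48 h at 37 °C in 5% FBS RPMI. A CellTiter-Glo luminescence read gave % activity for curve fitting.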
# A number is an active result; i = inactive; ? = inconclusive; nt = no result shown; [ ] = another dose, or the depositor's remark. The call rests on the fitted dose curve; in most records, active means well fitted curve in the direction sought with a large enough effect; inconclusive means small, poorly fitted or top-dose-only effect, or another doubt; inactive means no such curve, though single readings can be large; an effect the other way counts as inactive or inconclusive.
SMILES,DT40 TDP1 CPT,TGFb SMAD3 inh,HepG2 viability,HT1080-NT tox,TDP1 cell noCPT,HT1080 IDH1KD tx
NC(=O)COC(=O)c1c2c(nc3ccccc13)CCCCC2,i,i,i,i,i,i
COC(=O)c1scc(C)c1-n1ccc(C(=O)C(=O)N(C)C)c1,i,i,i,i,i,i
CC(CNC(=O)CCCn1c(=O)c2cccn2c2ccccc21)c1ccccc1 (centres undefined),?,?,i,nt,?,nt
O=C(N/N=C\c1cn[nH]c1-c1ccc(Cl)cc1)c1cccs1,i,10µM,i,i,i,i
CCOC(=O)C1=C(C)NC(SC)=NC1c1ccc(OC)cc1 (centres undefined),i,i,i,i,i,i
COC(=O)C1(Cc2ccc3c(c2)CCC3)Cc2ccc3c(c2C1=O)CCC3 (centres undefined),21µM,i,i,i,?,i
O=c1nc2n(-c3ccccc3F)c3ccccc3cc-2c(=O)[nH]1,?,i,i,nt,?,nt
O=C(Nc1nnc(-c2ccc(Cl)cc2)o1)c1cccc(N2C(=O)CCC2=O)c1,i,i,i,i,i,i
CC1(C)C(=O)N(CC(=O)Nc2ccc(Br)cc2F)c2ccccc21,i,i,i,nt,i,nt
O=C(NCC1CCCO1)C(c1ccncc1)N(Cc1cccs1)C(=O)Cn1nnc(-c2ccc(F)cc2)n1 (centres undefined),i,i,i,i,i,i
CCOC(=O)c1ccc(N2C(=O)c3[nH]nc(-c4ccc(OC)cc4)c3C2c2ccccc2Cl)cc1 (centres undefined),18µM,i,i,nt,23µM,nt
COc1ccc(-c2noc(-c3nnn(-c4cc(C)ccc4C)c3N)n2)cc1,?,i,i,nt,?,nt
CC(C)c1nnc(NC(=O)CCS(=O)(=O)c2nc(-c3cccs3)cc(C(F)(F)F)n2)s1,2.9µM,14µM,i,?,4.1µM,?
O=C(CSc1nnnn1-c1ccc(F)cc1)Nc1ccc(N2CCOCC2)c(Cl)c1,14.6µM,i,i,i,?,i
Cc1ccc(S(=O)(=O)c2cc3c(=O)n4cccc(C)c4nc3n(Cc3ccncc3)c2=N)cc1,?,i,i,i,i,i
COc1cc(C(=O)NC23CC4CC(CC(C4)C2)C3)cc(OC)c1OC,i,i,i,i,?,i
CCc1ccc(Nc2ccc3nonc3c2[N+](=O)[O-])cc1,i,i,i,i,?,i
Cc1ccc(NC(=O)COCC(=O)Nc2ccc(F)cc2)cc1,18.4µM,i,i,i,20.6µM,i
CCOC(=O)C1=CCC(c2ccc(Cl)cc2)N(S(=O)(=O)c2ccc(C)cc2)C1 (centres undefined),23µM,?,i,i,18µM,i
COc1ccc(NC(=O)C2=CC(c3ccc(C)cc3)=NS(=O)(=O)N2C)cc1OC,23µM,i,i,i,21µM,i
CCOc1ccc(N(CC(=O)NC2CC3CCC2C3)S(=O)(=O)c2ccc(C)cc2)cc1 (centres undefined),16µM,?,i,i,?,i
Cc1cc(C)c2c(-n3cccc3)c(NC(=O)OC(C)C)sc2n1,18.4µM,i,i,i,20.6µM,i
O=C(CN1CCN(c2ncc(C(F)(F)F)cc2Cl)CC1)N1CCN(c2ncc(C(F)(F)F)cc2Cl)CC1,17.8µM,i,i,i,15.8µM,i
O=C(CN1CCN(c2ccccc2O)CC1)NC(c1ccccc1)c1ccccc1,?,?,i,i,?,i
CC(=O)Cn1cnc2c(cnn2-c2ccc(C)c(C)c2)c1=O,?,i,i,i,?,i
SMILES,DT40 TDP1 CPT,TGFb SMAD3 inh,HepG2 viability,HT1080-NT tox,TDP1 cell noCPT,HT1080 IDH1KD tx
CCn1nnnc1SCC(=O)N(C1CCCCC1)C1CCCCC1,10µM,i,i,i,11µM,i
CCOC(=O)[C@]12CCC=C1N(Cc1cccc3ccccc13)C(=O)[C@H](CC(=O)NCC1CCCCC1)C2,23.1µM,nt,nt,?,20.6µM,?
CCc1sc(C(=O)NNC(=O)CNC(=O)c2ccccc2F)cc1C,i,i,i,i,i,i
Cn1ncc2c(O/N=C(\N)c3ccc(C(C)(C)C)cc3)ncnc21,2.59µM,?,i,18.4µM,2.91µM,6.51µM
O=C(COc1ccc2ccccc2c1)Nc1ccncc1,?,i,i,i,16µM,i
COc1cccc(C(NC(C)=O)c2nc(-c3ccccc3)cs2)c1 (centres undefined),?,i,i,i,?,i
CC(C)(C)NC(=O)CN1CCN(C(=O)CCl)CC1,23.1µM,?,i,?,20.6µM,?
S=C(NCCc1ccncc1)Nc1ccccc1,i,i,i,i,i,i
COc1ccc(OC)c(CNC(=O)c2ccc(C)c(NC(=O)C3=C(C)OCCS3)c2)c1,i,i,i,i,i,i
CCC(C)c1ccccc1NC(=O)CN(C)CCOc1ccc(Cl)cc1 (centres undefined),?,i,i,?,23µM,?
C=CCn1c(SCC(=O)N2CCc3ccccc3C2)nc2ccccc2c1=O,?,i,i,i,18µM,i
COc1ccc(S(=O)(=O)N(C)CC(=O)NC2CC2)cc1,i,i,18µM,i,i,i
Cc1ccc(Cn2cc(CCC(=O)NC3CCCCC3)c3ccccc32)cc1,?,?,i,nt,15µM,nt
COc1ccc(CNC(=O)c2c(O)nc3c(C)cccn3c2=O)cc1,?,i,i,nt,11.6µM,nt
CCN(CC)C(=O)C1=C(C)Nc2nc3ccccc3n2C1c1cccc(OC)c1 (centres undefined),?,i,i,i,?,i
Cc1ccc(N2C(=O)C3C4C=CC(CNC(=S)N5CCN(c6ccccc6)CC5)(O4)C3C2=O)cc1 (centres undefined),18µM,i,i,i,18µM,i
CS(=O)(=O)N1CCN(c2ccc(NC(=O)c3cc4ccccc4o3)cc2)CC1,i,i,i,i,i,i
CC(C)(C)C1CCC(CN2CCC(CN3C(=O)C(=O)NC[C@@H]3Cc3ccccc3)CC2)CC1 (some centres undefined),?,i,i,i,?,i
O=C(CCC1CCCN(C(=O)c2ccc3cc[nH]c3c2)C1)N1CCN(c2ccccn2)CC1 (centres undefined),16.4µM,i,i,i,?,i
O=C(Nc1ccc(Cl)cc1)C1Cc2c(-c3ccc(Cl)cc3)ccnc2O1 (centres undefined),23.1µM,?,i,?,20.6µM,?
O=C(c1cccc(C(=O)N2CCN(c3ccccc3F)CC2)c1)N1CCN(c2ccccc2F)CC1,?,i,i,i,23.1µM,i
CSc1ccc(OC2CCCCC2NS(=O)(=O)c2ccc(Cl)cc2)cc1 (centres undefined),26µM,?,i,?,?,?

# Screening results (PubChem)
